Measured values from the supplement of paper PMC10849652.
Targets with a hit are over-represented here; the source holds about 7,900 in all. About 0.6% of all pairs of compound and target were hits. A number with no mark means an inactive call.

Tests used:
Experiment in all cases: log2 fold change, soluble protein after heating vs DMSO (PISA); higher = thermal stabilisation; K562 cells, 10 uM, 30 min; active = over 0.2 and 3.5 SD of the protein, either way, in both replicates (recomputed)
[1] = compound: CC1=C(C=C(C=C1)NC(=O)C2=CC(=CC=C2)C(C)(C)C#N)NC3=CC4=C(C=C3)N=CN(C4=O)C
Summary of the method: (§1)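 Values are thermal stability changes relative to control samples and are taken from duplicates. They are stated as log2 fold changes. Before quantification by TMTpro 16plex LC-MS/MS with equalised channel sums, K562 cells at 2×10^6 cells/mL were treated with 10 μM compound for 30 min, heated in aliquots for 3 min across 48°C-58°C, pooled, extracted in PBS with 0.5% NP-40 at 4°C, and centrifuged at 21,000xg for 90 min to give the soluble supernatant.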

[2] = compound: CC1=C(C=C(C=C1)NC(=O)C2=CC(=CC=C2)N(C)C)NC(=O)C3=CC=C(C=C3)O
Summary of the method: as §1

[3] = compound: CC1=CC=C(C=C1)SC2=C3C=C(SC3=CN=C2)C(=O)N
Summary of the method: as §1

[4] = compound: CC1=NC(=CC=C1)C2=C(N=C(N2)C(C)(C)C)C3=CC4=NC=CN=C4C=C3
Summary of the method: as §1

Nexturastat A = compound: CCCCN(Cc1ccc(C(=O)NO)cc1)C(=O)Nc1ccccc1 [Nexturastat A]
Summary of the method: as §1

vemurafenib = compound: CCCS(=O)(=O)Nc1ccc(F)c(C(=O)c2c[nH]c3ncc(-c4ccc(Cl)cc4)cc23)c1F [vemurafenib]
Summary of the method: as §1

[5] = compound: CCCS(=O)(=O)Nc1ccc(F)c(C(=O)c2c[nH]c3ncc(Cl)cc23)c1F
Summary of the method: as §1

[6] = compound: CCCc1cc(C)[nH]c(=O)c1CNC(=O)c1cc(-c2ccnc(N3CCN(C)CC3)c2)cc2c1cnn2C(C)C
Summary of the method: as §1

givinostat = compound: CCN(CC)Cc1ccc2cc(COC(=O)Nc3ccc(C(=O)NO)cc3)ccc2c1 [givinostat]
Summary of the method: as §1

barasertib = compound: CCN(CCCOc1ccc2c(Nc3cc(CC(=O)Nc4cccc(F)c4)[nH]n3)ncnc2c1)CCOP(=O)(O)O [barasertib]
Summary of the method: as §1

UniProt Q96AX1, sequence (Q96AX1 whole entry, looked up): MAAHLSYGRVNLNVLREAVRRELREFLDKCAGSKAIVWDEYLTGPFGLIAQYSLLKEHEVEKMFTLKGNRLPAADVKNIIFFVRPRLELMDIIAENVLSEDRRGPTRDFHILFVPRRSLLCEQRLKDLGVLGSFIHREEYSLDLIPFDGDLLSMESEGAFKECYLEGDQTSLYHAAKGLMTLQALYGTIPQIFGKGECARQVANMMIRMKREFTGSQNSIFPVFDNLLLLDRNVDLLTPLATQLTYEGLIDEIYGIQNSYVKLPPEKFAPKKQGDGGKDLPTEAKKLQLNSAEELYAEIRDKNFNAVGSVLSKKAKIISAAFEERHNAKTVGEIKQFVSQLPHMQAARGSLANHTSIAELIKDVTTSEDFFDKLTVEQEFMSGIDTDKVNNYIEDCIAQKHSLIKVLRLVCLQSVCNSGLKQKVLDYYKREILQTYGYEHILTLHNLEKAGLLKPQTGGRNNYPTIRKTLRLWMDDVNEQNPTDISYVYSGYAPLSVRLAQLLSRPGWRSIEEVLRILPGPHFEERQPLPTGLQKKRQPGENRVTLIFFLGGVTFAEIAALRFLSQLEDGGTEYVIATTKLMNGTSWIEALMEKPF
UniProt Q9BTX3, sequence (Q9BTX3 whole entry, looked up): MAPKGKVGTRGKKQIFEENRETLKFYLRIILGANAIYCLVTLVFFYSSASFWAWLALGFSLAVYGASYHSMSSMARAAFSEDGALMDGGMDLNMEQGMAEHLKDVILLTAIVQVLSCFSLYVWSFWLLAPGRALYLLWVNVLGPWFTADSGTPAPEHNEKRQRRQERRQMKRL
UniProt O14773, sequence (O14773 whole entry, looked up): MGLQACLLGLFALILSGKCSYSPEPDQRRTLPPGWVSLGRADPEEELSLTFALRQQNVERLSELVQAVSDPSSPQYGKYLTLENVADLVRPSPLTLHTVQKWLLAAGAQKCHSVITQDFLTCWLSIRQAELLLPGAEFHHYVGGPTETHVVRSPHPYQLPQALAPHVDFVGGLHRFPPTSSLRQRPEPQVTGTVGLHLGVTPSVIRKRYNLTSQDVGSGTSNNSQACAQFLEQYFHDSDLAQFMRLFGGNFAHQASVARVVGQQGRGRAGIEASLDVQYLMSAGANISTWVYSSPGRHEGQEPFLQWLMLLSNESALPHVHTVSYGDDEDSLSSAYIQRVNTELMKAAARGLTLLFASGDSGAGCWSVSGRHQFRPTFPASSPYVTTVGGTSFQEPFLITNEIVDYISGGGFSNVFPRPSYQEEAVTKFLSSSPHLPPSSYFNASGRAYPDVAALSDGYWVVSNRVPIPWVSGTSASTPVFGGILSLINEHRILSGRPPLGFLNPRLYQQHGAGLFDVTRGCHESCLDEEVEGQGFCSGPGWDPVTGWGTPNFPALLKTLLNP
WASHC2C, A0A096LPC5, sequence (A0A096LPC5 whole entry, looked up): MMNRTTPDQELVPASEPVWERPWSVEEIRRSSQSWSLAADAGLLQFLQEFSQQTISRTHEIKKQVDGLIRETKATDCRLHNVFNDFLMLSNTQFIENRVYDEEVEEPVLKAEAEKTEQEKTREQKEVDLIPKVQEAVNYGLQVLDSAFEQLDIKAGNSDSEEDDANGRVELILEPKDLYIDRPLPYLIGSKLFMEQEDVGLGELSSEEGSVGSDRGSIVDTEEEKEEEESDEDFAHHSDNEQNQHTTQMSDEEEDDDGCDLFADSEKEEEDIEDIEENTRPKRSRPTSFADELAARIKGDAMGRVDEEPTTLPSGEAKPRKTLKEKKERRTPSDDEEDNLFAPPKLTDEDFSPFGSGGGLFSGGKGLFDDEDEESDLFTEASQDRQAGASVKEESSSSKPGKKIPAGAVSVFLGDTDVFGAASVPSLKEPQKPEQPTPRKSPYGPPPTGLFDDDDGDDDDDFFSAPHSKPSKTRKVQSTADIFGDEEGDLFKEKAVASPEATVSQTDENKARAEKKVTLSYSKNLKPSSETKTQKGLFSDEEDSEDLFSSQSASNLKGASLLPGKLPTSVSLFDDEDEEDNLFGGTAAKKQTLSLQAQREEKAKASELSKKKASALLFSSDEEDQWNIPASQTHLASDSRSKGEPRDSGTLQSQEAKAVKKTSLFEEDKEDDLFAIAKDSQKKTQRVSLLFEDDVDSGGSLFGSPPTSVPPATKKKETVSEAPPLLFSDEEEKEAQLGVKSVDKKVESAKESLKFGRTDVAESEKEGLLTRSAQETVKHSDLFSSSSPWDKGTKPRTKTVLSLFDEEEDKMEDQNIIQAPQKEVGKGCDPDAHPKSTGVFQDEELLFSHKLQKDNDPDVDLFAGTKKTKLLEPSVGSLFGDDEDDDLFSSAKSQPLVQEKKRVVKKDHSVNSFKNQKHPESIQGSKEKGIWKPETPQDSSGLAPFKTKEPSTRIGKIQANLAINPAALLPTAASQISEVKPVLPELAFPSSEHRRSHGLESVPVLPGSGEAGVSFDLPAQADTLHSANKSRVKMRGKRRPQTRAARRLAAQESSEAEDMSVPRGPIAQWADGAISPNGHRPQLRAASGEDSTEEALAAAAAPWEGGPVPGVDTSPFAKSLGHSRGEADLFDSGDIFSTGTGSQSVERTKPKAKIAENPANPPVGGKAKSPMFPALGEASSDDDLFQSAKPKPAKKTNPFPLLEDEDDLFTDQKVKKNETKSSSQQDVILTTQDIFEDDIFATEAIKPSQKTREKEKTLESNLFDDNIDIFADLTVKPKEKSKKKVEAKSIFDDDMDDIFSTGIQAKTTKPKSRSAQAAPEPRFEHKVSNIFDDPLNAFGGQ
UniProt Q9UL33, sequence (Q9UL33 whole entry, looked up): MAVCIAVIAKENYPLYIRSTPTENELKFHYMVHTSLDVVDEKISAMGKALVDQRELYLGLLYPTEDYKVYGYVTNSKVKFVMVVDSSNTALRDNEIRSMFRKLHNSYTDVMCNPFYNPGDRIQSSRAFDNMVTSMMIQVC
UniProt P57081, sequence (P57081 whole entry, looked up): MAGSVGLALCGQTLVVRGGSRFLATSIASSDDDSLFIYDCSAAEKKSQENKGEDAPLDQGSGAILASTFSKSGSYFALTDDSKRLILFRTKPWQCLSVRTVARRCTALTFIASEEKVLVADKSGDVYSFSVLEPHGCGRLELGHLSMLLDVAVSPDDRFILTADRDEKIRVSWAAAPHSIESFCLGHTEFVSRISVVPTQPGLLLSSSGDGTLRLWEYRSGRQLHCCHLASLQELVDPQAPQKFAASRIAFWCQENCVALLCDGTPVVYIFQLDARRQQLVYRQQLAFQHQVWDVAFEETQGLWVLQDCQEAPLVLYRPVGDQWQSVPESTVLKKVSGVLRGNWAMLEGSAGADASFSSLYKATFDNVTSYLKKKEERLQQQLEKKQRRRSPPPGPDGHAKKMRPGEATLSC
UniProt Q9Y5L0, sequence (Q9Y5L0 whole entry, looked up): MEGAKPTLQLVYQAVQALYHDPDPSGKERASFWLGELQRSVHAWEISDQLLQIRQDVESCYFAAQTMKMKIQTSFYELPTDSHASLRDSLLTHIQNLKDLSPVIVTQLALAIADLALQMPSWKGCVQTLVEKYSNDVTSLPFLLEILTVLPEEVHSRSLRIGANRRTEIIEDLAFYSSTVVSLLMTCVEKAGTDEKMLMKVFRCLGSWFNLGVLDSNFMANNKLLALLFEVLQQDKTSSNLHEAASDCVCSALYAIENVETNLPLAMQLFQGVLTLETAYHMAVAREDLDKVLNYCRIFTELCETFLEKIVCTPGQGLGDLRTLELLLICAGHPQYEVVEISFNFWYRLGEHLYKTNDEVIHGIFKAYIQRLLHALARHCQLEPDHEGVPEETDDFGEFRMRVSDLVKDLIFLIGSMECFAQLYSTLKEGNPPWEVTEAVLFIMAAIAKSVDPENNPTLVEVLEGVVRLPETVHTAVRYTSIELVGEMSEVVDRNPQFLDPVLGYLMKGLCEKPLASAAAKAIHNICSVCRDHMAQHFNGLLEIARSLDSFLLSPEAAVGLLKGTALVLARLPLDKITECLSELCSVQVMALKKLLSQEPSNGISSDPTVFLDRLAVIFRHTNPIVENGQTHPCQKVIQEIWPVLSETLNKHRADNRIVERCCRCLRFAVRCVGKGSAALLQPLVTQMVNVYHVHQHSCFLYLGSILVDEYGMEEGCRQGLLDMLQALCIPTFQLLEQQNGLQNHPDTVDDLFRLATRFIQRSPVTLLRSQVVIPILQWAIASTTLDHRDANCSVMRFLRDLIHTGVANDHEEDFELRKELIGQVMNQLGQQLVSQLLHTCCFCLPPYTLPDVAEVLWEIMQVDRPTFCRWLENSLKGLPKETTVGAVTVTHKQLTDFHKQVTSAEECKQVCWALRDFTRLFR
UniProt Q9UEU0, sequence (Q9UEU0 whole entry, looked up): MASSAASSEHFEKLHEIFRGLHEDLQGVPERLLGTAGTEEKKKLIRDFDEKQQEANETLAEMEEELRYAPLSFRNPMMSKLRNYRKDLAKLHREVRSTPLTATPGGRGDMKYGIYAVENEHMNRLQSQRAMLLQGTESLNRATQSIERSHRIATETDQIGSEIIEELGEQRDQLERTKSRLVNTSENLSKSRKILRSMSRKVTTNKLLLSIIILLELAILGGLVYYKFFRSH
UniProt Q6PID6, sequence (Q6PID6 whole entry, looked up): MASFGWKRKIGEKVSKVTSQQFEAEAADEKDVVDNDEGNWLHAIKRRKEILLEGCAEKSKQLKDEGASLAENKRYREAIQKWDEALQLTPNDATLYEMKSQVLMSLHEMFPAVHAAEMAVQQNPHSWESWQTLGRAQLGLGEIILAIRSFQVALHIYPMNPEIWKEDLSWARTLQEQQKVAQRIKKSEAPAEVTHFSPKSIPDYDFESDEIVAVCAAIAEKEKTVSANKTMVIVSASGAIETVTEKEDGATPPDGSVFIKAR
UniProt Q16763, sequence (Q16763 whole entry, looked up): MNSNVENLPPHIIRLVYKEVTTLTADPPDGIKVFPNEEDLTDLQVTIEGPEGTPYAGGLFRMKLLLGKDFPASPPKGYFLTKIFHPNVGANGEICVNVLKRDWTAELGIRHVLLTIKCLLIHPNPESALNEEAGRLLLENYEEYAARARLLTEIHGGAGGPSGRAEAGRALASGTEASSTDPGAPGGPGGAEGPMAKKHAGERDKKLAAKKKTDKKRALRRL

| Target | log2 fold change [1] | log2 fold change [2] | log2 fold change [3] | log2 fold change [4] | log2 fold change (Nexturastat A) | log2 fold change (vemurafenib) | log2 fold change [5] | log2 fold change [6] | log2 fold change (givinostat) | log2 fold change (barasertib) |
| --- | --- | --- | --- | --- | --- | --- | --- | --- | --- | --- |
| UBA52 (UniProt P62987) | -0.046 | 0.024 | -0.107 | -0.16 | 0.281 | -0.212 | -0.165 | 0.205 | -0.06 | 0.044 |
| WDR61 (UniProt Q9GZS3) | -0.026 | 0.024 | 0.001 | -0.027 | -0.035 | -0.072 | -0.115 | -0.02 | 0.026 | 0.038 |
| WASHC2C, A0A096LPC5 | -0.059 | 0.062 | -0.107 | -0.041 | 0 | 0.039 | -0.206 | -0.101 | -0.012 | -0.037 |
| VTI1B (UniProt Q9UEU0) | -0.038 | 0.006 | -0.008 | -0.014 | 0.036 | -0.03 | 0.009 | -0.034 | -0.04 | -0.007 |
| UTP14A (UniProt Q9BVJ6) | 0.028 | 0.008 | -0.002 | -0.068 | 0.194 | -0.066 | 0.028 | 0.109 | 0.048 | -0.112 |
| UBE4B isoform 4 (UniProt O95155) | 0.007 | -0.012 | 0.001 | 0.014 | -0.017 | 0.024 | 0.045 | -0.008 | 0.008 | 0.042 |
| TOP2A isoform 4 (UniProt P11388) | 0.081 | -0.006 | -0.083 | -0.094 | 0.234 | -0.213 | 0.042 | 0.182 | 0.207 | -0.054 |
| VRK2 (UniProt Q86Y07) | -0.072 | -0.05 | 0.01 | 0.015 | 0.04 | 0.006 | 0.044 | 0.025 | 0.03 | 0.01 |
| TNFRSF8 (UniProt P28908) | -0.047 | 0.01 | -0.076 | -0.005 | 0.008 | -0.028 | -0.015 | 0.031 | -0.007 | -0.006 |
| UBE3D (UniProt Q7Z6J8) | -0.036 | 0.036 | -0.049 | 0.01 | -0.016 | 0.014 | 0.04 | 0.006 | -0.075 | 0.018 |
| TRAPPC2L (UniProt Q9UL33) | 0 | -0.135 | 0.133 | 0.045 | 0.003 | 0.076 | 0.11 | 0.055 | -0.123 | 0.05 |
| UBR2 (UniProt Q8IWV8) | 0.079 | -0.08 | 0.048 | -0.03 | 0.078 | 0.029 | 0.037 | -0.038 | 0.192 | 0.046 |
| WDR47 (UniProt O94967) | -0.031 | -0.031 | 0.07 | 0.127 | -0.048 | -0.023 | -0.045 | -0.004 | 0.004 | -0.007 |
| TTC38 (UniProt Q5R3I4) | -0.039 | 0.405 | 0.127 | 0.019 | 1.05 (active) | 0.031 | 0.012 | 0.141 | 0.938 (active) | 0.023 |
| TRABD (UniProt Q9H4I3) | 0.014 | -0.017 | -0.005 | -0.133 | -0.03 | 0.125 | -0.06 | 0.147 | -0.041 | 0.031 |
| USO1 isoform 2 (UniProt O60763) | 0.009 | -0.013 | 0.02 | 0.038 | -0.029 | 0.063 | 0.062 | -0.018 | 0 | 0.031 |
| UBE4A isoform 2 (UniProt Q14139) | -0.064 | -0.058 | -0.029 | 0.01 | 0.061 | 0.048 | 0.097 | 0.021 | 0.073 | 0.065 |
| TPP1 (UniProt O14773) | 0.006 | 0.037 | 0.02 | 0.03 | -0.007 | -0.006 | -0.021 | 0 | -0.015 | -0.018 |
| XPNPEP1 isoform 3 (UniProt Q9NQW7) | 0.014 | -0.024 | 0.023 | 0.036 | -0.014 | 0 | 0.021 | -0.01 | 0.042 | 0.016 |
| UHRF1BP1L (UniProt A0JNW5) | -0.079 | -0.031 | -0.038 | -0.032 | -0.054 | -0.039 | -0.033 | 0.027 | -0.033 | 0 |
| TNPO3 (UniProt Q9Y5L0) | 0.028 | 0.004 | 0.057 | 0.003 | -0.036 | 0.069 | 0.08 | 0.003 | 0.029 | 0.019 |
| TNNC2 (UniProt P02585) | -0.064 | 0.037 | 0.002 | -0.024 | -0.011 | 0 | -0.016 | -0.045 | -0.037 | -0.004 |
| TMEM208 (UniProt Q9BTX3) | -0.093 | 0.005 | 0.037 | -0.022 | -0.112 | -0.06 | 0.035 | -0.219 | 0.097 | -0.012 |
| TTC33 (UniProt Q6PID6) | -0.046 | -0.025 | -0.059 | -0.189 | 0.026 | -0.07 | -0.002 | -0.471 | -0.062 | 0.079 |
| WDR4 (UniProt P57081) | -0.112 | -0.055 | 0.173 | 0.104 | 0.048 | -0.004 | 0.26 (active) | -0.013 | -0.026 | -0.023 |
| UBE2S (UniProt Q16763) | 0.024 | -0.015 | 0.004 | 0.009 | 0.057 | 0.013 | 0.049 | -0.007 | 0.044 | 0.03 |
| VPS33A (UniProt Q96AX1) | -0.013 | -0.074 | -0.016 | -0.021 | -0.024 | 0.003 | 0.036 | 0.04 | 0.058 | 0.068 |
| TOM1 isoform 2 (UniProt O60784) | 0.17 | 0.026 | 0.02 | 0.051 | -0.028 | 0.17 | 0.041 | 0 | 0.013 | -0.01 |
| USP15 (UniProt Q9Y4E8) | 0.025 | -0.044 | 0.023 | 0.027 | -0.001 | 0.04 | 0.053 | 0.041 | 0.025 | 0.06 |
| VAMP7 (UniProt P51809) | -0.014 | 0.011 | 0.053 | 0.005 | -0.069 | 0.022 | -0.01 | -0.016 | 0.011 | 0.017 |
